Test results as given in PubChem BioAssay AID1259318 (Sanford-Burnham Center for Chemical Genomics, 2017).
Hit rate of the full screen: of about 370,000 compounds, about 3,000 (0.81%) were called active. The sample holds actives, similar compounds and a random draw of the others, so the mix is not that of the screen.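 Rule for the calls: active = activity above about 14% (limit read from the data; passing the limit was not always enough); inactive = the rest.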 Where a SMILES comes first, the peptide text is derived from it. Side-chain parts run from the residue outwards. [ ]: non-standard residue; d: D form. The star is where a group is joined. X1 = CCC(C)C(N)C1=NC(C(=O)*)CS1; Orn = NCCC[CH](N)C(=O)O

What follows are molecules tested against Nuclear receptor subfamily 1 group D member 1 (Homo sapiens) (UniProt P20393) (assay: Rev-erbα–DNA interaction modulation – biochemical, FITC-DNA, fluorescence polarization, uHTS, primary screen (AID 1259318;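 note: 0% = DMSO wells with 35 nM protein and 100% = DMSO wells with 750 nM protein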)). Settings: Rev-erbα–FITC-DNA binding, 90 min, at 10 µM, active compounds read high.
Nuclear receptor subfamily 1 group D member 1 (Homo sapiens), sequence (P20393 whole entry, looked up): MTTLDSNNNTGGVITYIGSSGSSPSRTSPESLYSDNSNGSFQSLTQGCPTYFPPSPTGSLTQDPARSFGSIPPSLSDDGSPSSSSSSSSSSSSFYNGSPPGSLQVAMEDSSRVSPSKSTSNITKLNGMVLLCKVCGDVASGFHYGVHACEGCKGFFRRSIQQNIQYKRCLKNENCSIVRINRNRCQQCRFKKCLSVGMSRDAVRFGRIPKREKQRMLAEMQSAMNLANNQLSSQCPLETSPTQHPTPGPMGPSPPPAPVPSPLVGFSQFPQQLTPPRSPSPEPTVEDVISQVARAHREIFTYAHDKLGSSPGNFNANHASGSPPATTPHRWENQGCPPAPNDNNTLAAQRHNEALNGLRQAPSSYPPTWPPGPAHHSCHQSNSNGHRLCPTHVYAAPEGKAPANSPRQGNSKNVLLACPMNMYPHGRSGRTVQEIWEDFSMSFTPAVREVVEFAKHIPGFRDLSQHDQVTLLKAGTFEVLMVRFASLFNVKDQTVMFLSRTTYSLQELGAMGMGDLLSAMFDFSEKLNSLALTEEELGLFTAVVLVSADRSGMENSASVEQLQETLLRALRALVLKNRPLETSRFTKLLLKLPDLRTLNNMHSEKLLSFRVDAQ

activity, active:
CCOc1ccc(NC(=O)CSc2ncnc3c2sc2ccccc23)cc1 298%
Cc1ccc(-c2nc3c(C)cc(Br)cn3c2Cc2ccccc2)cc1 27%
Cc1cc(=O)oc(C)c1C(=O)N1CCCCC1 20.1%
CCN(CC)c1ccc2cc(C(N)=O)/c(=N\NC(=O)c3ccncc3)oc2c1 35.1%
COc1ccc(C)cc1Nc1nc(C)nc2c1oc1ccccc12 53.9%
COc1ccccc1CC1(C)C(=O)Nc2ccc(OC(F)(F)F)cc21 (stereo not given) 51.9%
O=C(COc1ncnc2c(Cl)cc(Cl)cc12)N1CCN(S(=O)(=O)c2ccccc2)CC1 25.2%
COc1ccc(-n2ncc3c(N4CCc5ccccc54)ncnc32)cc1 56.3%
COc1cccc(-c2ccc(C#N)c(SCC(=O)NCCc3ccc(Cl)cc3)n2)c1 29.2%
Cc1ccc(S(=O)(=O)c2nnn3c2nc(N2CCN(c4ccccn4)CC2)c2ccccc23)cc1 87.8%
c1ccc2c(-c3nn4nnnc4c4ccccc34)cccc2c1 28.7%
COc1ccc2[nH]c(C(=O)Nc3ccccc3Cl)cc2c1 49.3%
Cc1nc2cc(NC(=O)CSc3nc4c(C)cccc4cc3C#N)ccc2s1 95.7%
COC(=O)Cn1c(=NC(=O)c2cc(OC)c(OC)c(OC)c2)sc2cc(OC)ccc21 23.3%
O=C(COC(=O)c1ccccc1SCC(=O)NC1CCCCC1)NC1CCCCC1 70.3%
CN1/C(=C\C=C2\N=C(c3ccc(F)cc3)OC2=O)C(C)(C)c2ccccc21 36.5%
O=C1Cc2ccccc2Sc2ccc(Cl)cc21 15.6%
Cc1cccc(Nc2nc3c(S(=O)(=O)c4ccccc4)nnn3c3ccccc23)c1C 47.9%

activity, inactive:
Cc1nnc(OCC(=O)NCCC2=CCCCC2)c2ccccc12 -2.75%
COc1ccccc1N1CC(C(=O)Nc2ccc(S(=O)(=O)N3CCOCC3)cc2)CC1=O (stereo not given) 2.07%
COc1ccccc1OCCNCC(O)COc1cccc2[nH]c3ccccc3c12 (stereo not given) 0.09%
CCC(C)C(N)C1=NC(C(=O)NC(CC(C)C)C(=O)NC(CCC(=O)O)C(=O)NC(C(=O)NCCCCC2NC(=O)C(CC(N)=O)NC(=O)C(CC(=O)O)NC(=O)C(Cc3cnc[nH]3)NC(=O)C(Cc3ccccc3)NC(=O)C(C(C)CC)NC(=O)C(CCCN)NC2=O)C(C)CC)CS1 (stereo not drawn) (cyclo(DNK([Ile-Glu-Leu-X1])[Orn]IFH); configuration not given here) -1.28%
CN(C)S(=O)(=O)c1ccc(NC(=O)COC(=O)c2n[nH]c3ccccc23)cc1 1.34%
COc1ccc(-c2noc(CCCC(=O)NC3CCCC3)n2)cc1OC -0.42%
Cc1ccc(NC(=S)NNC(=O)CSc2nnc(SCc3ccccc3Cl)s2)cc1 3.4%
c1ccc2c(c1)nnn2-c1ccncc1 1.17%
N#Cc1ccc(C(=O)OCC(=O)NC(=O)NC2CCCCC2)cc1 -4.11%
CSc1ccc(Cl)c(C(=O)OCC(=O)N2CC(C)OC(C)C2)c1 (stereo not given) -1.82%
COc1ccc(CNC(=O)CN2CCC(n3nnc4cc(F)ccc43)CC2)cc1 0.03%
c1ccc(-c2ccnc3nc(-n4cccc4)nn23)cc1 -4.06%
O=C(COC(=O)c1cccc(Cl)c1)Nc1ccc2[nH]c(=O)[nH]c2c1 -0.59%
CCc1ccccc1NC(=O)CSc1nnc(-c2cccs2)o1 -8.53%
CCCCCC1CC(COc2ccccc2)OC1=O (stereo not given) 3.77%
CC(=O)Nc1ccc(S(=O)(=O)N2CCN(S(=O)(=O)c3cccs3)CC2)cc1 -1.45%
C=CCNC(=O)C12CC3CC(C1)CC(C(=O)NCC=C)(C3)C2 1.74%
Cc1cccc(OCCC(=O)Nc2cc(S(=O)(=O)N3CCCCC3)ccc2N2CCOCC2)c1 -0.99%
COC(=O)Cn1c(=NC(=O)CSCC(=O)Nc2cc(C)on2)sc2ccccc21 3.13%
O=C(O)C1=CCCN(CCON=C(c2ccccc2)c2ccccc2)C1 -6.65%
CC(C)N(C(=O)Cn1c(SCC(=O)N2CCN(c3ccccc3)CC2)nc2ccccc21)C(C)C 1.23%
CC(=O)c1c(N)n(C)c(=O)n(C)c1=O 5.4%
CCc1ccc2c(c1)NC(=O)C2(C)Cc1ccc(OC(F)(F)F)cc1 (stereo not given) 4.7%
O=C1NS(=O)(=O)c2ccccc21 4.73%
CC(=O)OCC(=O)[C@@]1(O)CCC2C3CCC4=CC(=O)C=C[C@]4(C)[C@@]3(F)[C@@H](O)C[C@@]21C (stereo not given in full) -0.05%
CCn1c(SCC(=O)N(C)C2CCS(=O)(=O)C2)nnc1-c1cccs1 (stereo not given) 1.18%
Cc1ccc(NS(=O)(=O)c2ccc3c(c2)NC(=O)CO3)cc1 1.74%
Cc1ccc(-n2c(C)cc(/C=C(\C#N)C(=O)NCC3CCCO3)c2C)cc1 (stereo not given) -8.1%
CCc1cccc(NC(=S)N(CCN(C)C)C2CCN(C(C)C)CC2)c1 -2.21%
COC(=O)[C@]1(C)N[C@H](c2ccc(-c3ccc(Cl)c(Cl)c3)cc2)[C@@H]2C(=O)N(C)C(=O)[C@@H]21 2.33%
O=C(Nc1cc(S(=O)(=O)N2CCOCC2)ccc1OCC(F)(F)F)c1ccc(N2CCCC2=O)cc1 3.86%
N#C/C(C(=O)N1CCOCC1)=C1/SC(Cc2ccc(F)cc2)C(=O)N1c1ccccc1 (stereo not given) 5.35%
Cc1nn2cc(-c3ccc(Cl)cc3)cnc2c1Br 5.5%
CCN1CCN(C(=O)Cn2nc(C)n3c(cc4c(OC)cccc43)c2=O)CC1 -9.03%
C=CCNC(=O)c1ccc2c3n(nc2c1)-c1ccc(C)cc1CO3 0.44%
COc1ccc(CCNC(=O)CSc2nnc(-c3cccc(F)c3)o2)cc1OC 6.95%
CN(C(=O)COc1ncnc2c1cnn2-c1ccccc1)C1CCCCC1 1.94%
CCN(CC)CCCC(C)Nc1ccnc2cc(Cl)ccc12 (stereo not given) -0.22%
FC(F)(F)c1cccc(Cn2ccc3ccc(-c4ccc5ccn(Cc6ccccc6)c5c4)cc32)c1 -9.95%
CN1C(=O)c2ccc(NC(=O)c3c(F)c(F)c(F)c(F)c3F)cc2C1=O -2.78%
Cc1ccc(NC(=O)c2cc(C)nn2-c2ccccc2)c(C)c1 2.36%
CC(NCc1ccco1)C(=O)N1CCCCC1 (stereo not given) -4.97%
CC/C(=C(/c1ccccc1)c1ccc(OCC[N+](C)(C)C)cc1)c1ccccc1 -1.77%
Cc1nc(Nc2ccccc2C)c2cnn(C)c2n1 3.28%
COC(=O)c1ccc(CN2CCCC(C(=O)Nc3cccc(-n4cnnn4)c3)C2)cc1 (stereo not given) 1.49%
O=C(Nc1ccc(O)cc1)c1ccccc1O 3.46%
Cc1sc2ncnc(N3CCC(C(=O)Nc4ccc(F)cc4Cl)CC3)c2c1C 8.75%
CCOc1cc(-c2conc2N)cc(OCC)c1OCC -2.64%
O=C1NC(c2ccccc2)=NC1(Nc1ccccn1)C(F)(F)F (stereo not given) -2.21%
FC(F)(F)c1cccc(NC(=S)OC2CCC23CCC(c2ccccc2)CC3)c1 (stereo not given) 5.79%
Cc1ccc(NS(=O)(=O)c2ccc(-c3ccc(=O)[nH]n3)o2)c(C)c1 1.28%
O=C(Nc1ccc(F)c(Cl)c1)C1CCN(S(=O)(=O)c2cccnc2)CC1 -4.36%
CCC(=O)Nc1ccc2c(c1)C(=O)N(C)[C@H]1CC[C@H](CC(=O)NCCOC)O[C@@H]1CO2 9.28%
CCNC(=O)CC1C(=O)N(c2ccc(OC)cc2)C(=O)N1CCOC (stereo not given) -2.32%
COc1ccc(CNS(=O)(=O)c2cc(Br)ccc2Br)cc1 6.25%
CCN(CC)S(=O)(=O)c1ccc(OC(C)C)c(N)c1 -2.29%
O=C1CC2(CCCC2)Oc2ccc(Cl)cc21 1.88%
CCN(CC)C(=O)CS(=O)CC(=O)Nc1cc(OCCOC)c(Cl)cc1Cl (stereo not given) -6.56%
CN(C)S(=O)(=O)c1ccc(N2CCCC2)c(C(=O)NCc2ccccc2)c1 5%
CCOC(=O)c1cc(-c2nnc(-c3cc(OC)c(OC)c(OC)c3)o2)c(C)nc1C 9.45%
CCCC(=O)Nc1ncnc2c1ncn2C1O[C@@H]2COP(=O)(O)O[C@H]2[C@H]1OC(=O)CCC (stereo not given in full) -3.72%
COCCOC(=O)c1c(C)oc2cc(Br)c(OCC(N)=O)cc12 -0.63%
CCC1(C)OC(=O)N(C)C1=O (stereo not given) -3.1%
Cc1nonc1OCCn1nnnc1N 0.14%
CCCOc1ccc(Oc2c(Cl)cnn(Cc3cccc4ccccc34)c2=O)cc1 -0.89%
CCCn1c(SCC(=O)c2ccc3c(c2)OCCO3)nnc1C(C)C -3.34%
C[C@@H]1CN([C@@H](C)CO)C(=O)c2cccc(NC(=O)Nc3cccc4ccccc34)c2O[C@H]1CN(C)S(=O)(=O)c1ccccc1F -2.31%
